This is one part of the list. Active and inactive are the calls of the source.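 The calls were made as follows: active = compound that inhibits Clk2 kinase in the dose series, with an IC50 potency reported; inactive = no inhibition seen.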
molecular target: Dual specificity protein kinase CLK2 (Homo sapiens) (UniProt P49760); experiment: Kinase Inhibition Study on Inhibitors of CDC-like Kinase 2 (Reaction Biology data); conditions: Reaction Biology kinase assay, 10 uM ATP
Description: NIH Molecular Libraries Probe Production Centers Network [MLPCN] NIH Chemical Genomics Center [NCGC] MLPCN Grant: 1R03MH084827-01 Assay Submitter (PI): Tom Misteli NCGC Assay Overview: Alternative splicing of pre-mRNAs plays a major role in the regulation of eukaryotic gene expression. Alternative splicing is now thought to be one of the primary reasons for the complexity of higher organisms leading to an average of three protein isoforms per gene. Aberrant splicing can lead to a number of diseases and is known to play a role in rare genetic diseases such as progeria syndrome. Hutchinson-Gilford Progeria Syndrome (HGPS) is a pediatric premature aging disease caused by a spontaneous mutation in the lamin A/C (LMNA) gene due to a single point mutation in the lamin A gene effecting 1 in 4 million people. To identify both specific splicing modulators of the lamin A gene as well as general splicing modulators, a cell-based HTS assay was developed using a minigene reporter system (AIDs, 1459 & 1487). […] This AID summarizes the characterization of lead compounds in Clk2.
All kinase reactions were performed using 10 uM ATP in the assay. 100% activity was taken from kinase reactions with DMSO alone (the vehicle used for compound stock solutions).

Dual specificity protein kinase CLK2 (Homo sapiens), sequence (P49760 whole entry, looked up, canonical isoform): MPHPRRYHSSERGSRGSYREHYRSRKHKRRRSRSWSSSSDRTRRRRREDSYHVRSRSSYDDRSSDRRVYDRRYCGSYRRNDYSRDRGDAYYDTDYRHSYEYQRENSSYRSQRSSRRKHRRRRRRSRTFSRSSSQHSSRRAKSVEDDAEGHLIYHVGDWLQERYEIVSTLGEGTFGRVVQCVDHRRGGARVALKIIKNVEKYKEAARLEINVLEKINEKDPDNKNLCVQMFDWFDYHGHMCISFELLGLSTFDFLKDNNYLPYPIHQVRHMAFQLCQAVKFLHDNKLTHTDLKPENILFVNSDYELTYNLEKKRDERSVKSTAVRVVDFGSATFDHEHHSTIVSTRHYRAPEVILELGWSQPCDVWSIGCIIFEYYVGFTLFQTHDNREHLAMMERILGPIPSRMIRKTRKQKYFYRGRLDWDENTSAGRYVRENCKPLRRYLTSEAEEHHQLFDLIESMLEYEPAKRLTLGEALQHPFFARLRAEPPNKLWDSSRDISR

Potency, active:
c1nc(N2CCOCC2)c2cc(-c3ccc4c(c3)OCO4)ccc2n1 1.67 µM
CC(Nc1ncnc2ccc(-c3ccc4c(c3)OCO4)cc12)c1ccco1 (centres undefined) 8.37 µM
c1coc(CCNc2ncnc3ccc(-c4ccc5c(c4)OCO5)cc23)c1 0.801 µM
CN(Cc1cncn1C)c1ncnc2ccc(-c3ccc4c(c3)OCO4)cc12 15 µM

Source: PubChem BioAssay AID504427 (National Center for Advancing Translational Sciences (NCATS), 2011)
